# From the supplement of paper PMC7393113
# ± gives the standard deviation of the averaged measurements.
# System: iBMDM (immortalised mouse bone-marrow-derived macrophages), LPS-stimulated
# Assay: mitochondrial superoxide (MitoSOX fluorescence) fold increase over unstimulated control; higher = more LPS-induced mitochondrial ROS (less inhibition)
# Conditions: inhibitor concentration: 500 nM; LPS: 100 ng/ml; time after LPS: 2 h
# Procedure, shortened: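 Mitochondrial superoxide values are mean fold induction compared with untreated macrophages. Triplicate wells of immortalised mouse bone-marrow-derived macrophages in phenol-red-free 1% FCS/DMEM received kinase inhibitors (500 nM) for 30 min, then 1 μM MitoSox for 10 min, then LPS (100 ng/ml). Fluorescence (510/580 nm) was taken every 60 min for 4 h.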
row,Compound,mitochondrial superoxide
1,CN1CCN(S(=O)(=O)c2ccc(-c3cnc(N)c(C(=O)Nc4cccnc4)n3)cc2)CC1,1.46 ± 0.031
2,O=c1c(-c2ccc(O)cc2)coc2cc(O)cc(O)c12 [Genistein],1.29 ± 0.058
3,CC(C)(O)CC(=O)NCCn1ccc2ncnc(Nc3ccc(Oc4cccc(C(F)(F)F)c4)c(Cl)c3)c21,1.37 ± 0.12
4,COc1cccc(-c2cc(=O)c3ccccc3o2)c1N,1.57 ± 0.021
5,Cn1cc(-c2[nH]c3cc(NC(=O)[C@H](N)C4CCCCC4)cc4c3c2C=NNC4=O)cn1,1.15 ± 0.043
6,Cc1ccc(-n2nc(C(C)(C)C)cc2NC(=O)Nc2ccc(OCCN3CCOCC3)c3ccccc23)cc1 [BIRB 796 (Doramapimod)],1.11 ± 0.024
7,Cc1ccc(-c2nn(C(C)(C)C)c3ncnc(N)c23)cc1,1.22 ± 0.055
8,COc1cc(OC)c(/C=C/S(=O)(=O)Cc2ccc(OC)c(NCC(=O)O)c2)c(OC)c1,1.15 ± 0.084
9,C=CC(=O)N1CCC[C@@H](n2nc(-c3ccc(Oc4ccccc4)cc3)c3c(N)ncnc32)C1,1.32 ± 0.041
10,COc1cc2/c(=N/c3ccc(Br)cc3F)nc[nH]c2cc1OCC1CCN(C)CC1 [Vandetanib (ZD6474)],1.63 ± 0.054
11,COc1ccc2c(Oc3ccc(NC(=O)c4c(C)n(CC(C)(C)O)n(-c5ccccc5)c4=O)nc3)ccnc2c1,1.2 ± 0.034
12,O=C1c2ccc(Nc3ccc(F)cc3F)cc2CCc2ccc(OC[C@H](O)CO)cc21 [Skepinone-L],1.41 ± 0.05
13,CO[C@H]1C[C@@H]2CC[C@@H](C)[C@@](O)(O2)C(=O)C(=O)N2CCCC[C@H]2C(=O)O[C@H]([C@H](C)C[C@@H]2CC[C@@H](OCCO)[C@H](OC)C2)CC(=O)[C@H](C)/C=C(\C)[C@@H](O)[C@@H](OC)C(=O)[C@H](C)C[C@H](C)/C=C/C=C/C=C/1C [Everolimus (RAD001)],1.42 ± 0.028
14,Cc1[nH]c(/C=C2\C(=O)Nc3ccc(S(=O)(=O)N(C)c4cccc(Cl)c4)cc32)c(C)c1C(=O)N1CCN(C)CC1,1.4 ± 0.15
15,Nc1nc(N)c2nc(-c3cccc(O)c3)cnc2n1,1.04 ± 0.043
16,O=C(Cc1ccc(-c2ccc(OCCN3CCOCC3)cc2)cn1)NCc1ccccc1,1.4 ± 0.1
17,Oc1ccc2ccccc2c1SSc1c(O)ccc2ccccc12,1.22 ± 0.04
18,Cc1cn(-c2cc(NC(=O)c3ccc(C)c(Nc4nccc(-c5cccnc5)n4)c3)cc(C(F)(F)F)c2)cn1 [Nilotinib (AMN-107)],1.53 ± 0.07
19,CN(C)c1ccc(-c2nc3ncc(Cl)c(N4CCN(CC(=O)Nc5nccs5)CC4)c3[nH]2)cc1,1.278 ± 0.0079
20,Cn1cnc2c(F)c(Nc3ccc(Br)cc3F)c(C(=O)NOCCO)cc21,1.26 ± 0.038
21,Cc1ncc(-c2ccnc(Nc3ccc(S(C)(=O)=O)cc3)n2)n1C(C)C,1.46 ± 0.063
22,COc1cc2nccc(Oc3ccc(NC(=O)C4(C(=O)Nc5ccc(F)cc5)CC4)cc3)c2cc1OC,1.43 ± 0.017
23,Cc1nc(Nc2ncc(C(=O)Nc3c(C)cccc3Cl)s2)cc(N2CCN(CCO)CC2)n1 [Dasatinib],1.61 ± 0.069
24,CC1=C(C(=O)Nc2cc3cn[nH]c3cc2F)C(c2ccc(C(F)(F)F)cc2)CC(=O)N1 (configuration not stated),1.26 ± 0.033
25,CCN1CCN(Cc2ccc(Nc3ncc(F)c(-c4cc(F)c5nc(C)n(C(C)C)c5c4)n3)nc2)CC1,1.25 ± 0.02
26,Cc1ccc(S(=O)(=O)Nc2nc3ccccc3nc2Nc2ccc3nsnc3c2)cc1,1.48 ± 0.091
27,Oc1ccc(Nc2nc(-c3ccc(Cl)cc3)cs2)cc1,1.56 ± 0.01
